ALOX12 inh: blocks human arachidonate 12S-lipoxygenase; actives 1.1% (n = 580,000); purified 12hLO, xylenol orange hydroperoxide absorbance; AID 1671190; P18054; Potency, µM (doses to about 108 µM), for inactives: at the highest dose activity change, negative = inhibition, actives largely listed as inhibitors
Target sequence (P18054 whole entry, looked up): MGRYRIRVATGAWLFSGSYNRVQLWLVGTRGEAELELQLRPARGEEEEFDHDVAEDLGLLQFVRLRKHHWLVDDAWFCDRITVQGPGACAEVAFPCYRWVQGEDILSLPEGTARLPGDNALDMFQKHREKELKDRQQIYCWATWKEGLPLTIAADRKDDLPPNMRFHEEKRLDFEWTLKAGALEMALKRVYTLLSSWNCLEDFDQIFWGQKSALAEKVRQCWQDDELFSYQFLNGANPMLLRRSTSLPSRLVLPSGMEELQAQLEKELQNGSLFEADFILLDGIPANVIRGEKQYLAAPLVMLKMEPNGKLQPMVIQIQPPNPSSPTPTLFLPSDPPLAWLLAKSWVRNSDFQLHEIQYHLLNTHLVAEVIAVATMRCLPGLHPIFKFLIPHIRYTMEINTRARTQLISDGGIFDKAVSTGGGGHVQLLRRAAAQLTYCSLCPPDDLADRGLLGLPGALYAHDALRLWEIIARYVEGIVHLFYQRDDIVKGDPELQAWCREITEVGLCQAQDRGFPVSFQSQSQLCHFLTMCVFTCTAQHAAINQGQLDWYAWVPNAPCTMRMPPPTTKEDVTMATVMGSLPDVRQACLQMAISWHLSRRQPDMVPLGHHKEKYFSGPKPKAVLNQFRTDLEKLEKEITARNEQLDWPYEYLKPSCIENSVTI
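Purified human 12hLO (150 nM final) in 25 mM Hepes, 0.01% Triton X-100, pH 7.0 was preincubated 15 min at room temperature with compound. Then 40 uM arachidonic acid was added, 30 min. Hydroperoxide was read by Fe-XO absorbance ratio 573/405 nm.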
ELG1 DNA repair: blocks ELG1-dependent DNA repair in HEK293T cells; HEK293T ELG1-luciferase reporter, luminescence, 16 h; DNA damage induced by 5-fluorouridine; Potency, µM (doses to about 46.1 µM), without a hit: at the highest dose activity change, negative = inhibition, usual class: inhibitors; actives 2.3% (n = 330,000); AID 504467; further: nearly all actives have a fitted effect of over 55% in size
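Overnight (16 hr) co-exposure of 2,000 cells/well to 5-fluorouridine and compound at 37 °C preceded detection. Luciferase was quantified via ONE-Glo luminescence; loss of signal denotes inhibition.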
DT40 TDP1 CPT: growth inhibition of DT40 Tdp1-/-;hTDP1 cells with camptothecin (screen for TDP1 inhibitors); chicken DT40 Tdp1-/-;hTDP1 cells + 20 nM CPT, ATP luminescence, 48 h; actives 12% (n = 420,000); AID 686979; Potency, µM (doses to about 46.2 µM), inactives show at the highest dose activity change, negative = growth inhibition, actives largely listed as inhibitors; further: nearly all actives have a fitted effect of over 55% in size
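Cell growth measured by CellTiter-Glo luminescence after a minimum 48 h, 37 C compound exposure with 20 nM CPT in Tdp1-knockout DT40 cells stably expressing hTDP1, seeded 400/well; qHTS titration format.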
DT40 TDP1 no CPT: qHTS for Inhibitors of human tyrosyl-DNA phosphodiesterase 1 (TDP1): qHTS in cells in absence of CPT | DT40 Tdp1-/- hTDP1 cells, no CPT, ATP luminescence, 48 h | AID 686978, 2013 | actives 15% (n = 420,000) | Potency, µM (titrated, usually from 46.2 µM), without a hit: top-dose activity change, negative = growth inhibition, hits mostly inhibitors; further: nearly all actives have a fitted effect of over 55% in size
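Compound effects on proliferation are scored in DT40 Tdp1-/-;hTDP1 cells in the absence of CPT. ATP levels (CellTiter-Glo luminescence) are recorded after a ≥48 hr, 37 °C incubation.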
VP16 counter: inhibits Gal4-VP16 luciferase reporter, ROR gamma counter-screen | Drosophila S2 Gal4-VP16 UAS-luciferase, luminescence, 20 h | Potency, µM (series often up to 53.6 µM), inactives show at the top dose activity, negative = inhibition, actives largely listed as inhibitors | actives 3.5% (n = 310,000);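 further: Gal4-VP16 expression switched on by copper sulfate through the metallothionein promoter; nearly all actives have a fitted effect of over 50% in size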
RORgamma inh: inhibitors of mouse ROR gamma transcriptional activity. Drosophila S2 Gal4-RORgamma UAS-luciferase reporter, 20 h. Potency, µM (top dose mostly 53.6 µM), for inactives: at the highest dose activity change, negative = inhibition, most hits filed as inhibitors. P51450. AID 2551. actives 5.4% (n = 310,000); further: nearly all actives have a fitted effect of over 60% in size
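Using a luciferase readout, inhibitors were identified by reduced reporter activity in Drosophila cells coexpressing a copper-inducible Gal4–ROR gamma fusion and UAS-driven Photinus luciferase, incubated 20 hr after 700 uM copper sulfate.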
Numbers without * were called inactive; ? = inconclusive; · = no result given; [ ] = remark or other dose. An excerpt weighted towards active compounds, which were near 15% of everything screened. The call rests on the fitted dose curve; in most records, active means well fitted curve in the direction sought with a large enough effect; inconclusive means small, poorly fitted or top-dose-only effect, or another doubt; inactive means no such curve, though single readings can be large; an effect the other way counts as inactive or inconclusive. On the % scale 0 is the no-effect control and ±100 the full control effect; potency means the concentration at half of the fitted maximal effect.

SMILES | ALOX12 inh | ELG1 DNA repair | DT40 TDP1 CPT | DT40 TDP1 no CPT | VP16 counter | RORgamma inh
C/C=C/Cn1c(NCCO)nc2c1c(=O)[nH]c(=O)n2C | -0.7% | · | · | · | · | ·
CCOc1ccccc1NC(=O)CCc1ncc(-c2ccc(C)cc2)o1 | -10.5% | · | · | · | · | ·
COc1cccc(Nc2nc3ccccc3nc2NS(=O)(=O)c2ccc(C)c(C)c2)c1 | 0.3% | · | · | · | · | ·
O=C1CCCc2oc3ccc(NS(=O)(=O)c4cccc5cccnc45)cc3c21 | 2.3% | ? | ? | 23.1µM* | ? | 20.3%
CC1=CN2C(=N)/C(=C/c3ccc([N+](=O)[O-])o3)C(=O)N=C2S1 | 44.7µM* | ? | 0.651µM* | 1.3µM* | 5.01µM* | 11.2µM*
CCCCn1c(-c2sccc2C)n[nH]c1=S | 39.8µM* | 5.7% | 7.6% | ? | 11.2µM* | 5.01µM*
CC1=C(C(=O)N(C(C)C)C(C)C)CC(CC(=O)NCc2cccs2)C(=O)N1Cc1ccc(C(C)(C)C)cc1 (stereo not given) | -0.7% | · | ? | 23.1µM* | · | ·
CSc1cccc(NS(=O)(=O)c2ccc(C(C)=O)cc2)c1 | -3.5% | 7.3µM* | ? | ? | ? | ?
Cc1ccc(OCc2n[nH]c(=S)n2-c2ccc(Br)cc2)cc1 | ? | 17.9% | 3.9% | -17.5% | 5.62µM* | 2.24µM*
CCOC(=O)c1cnc2c(C)c(Cl)ccc2c1NCCc1ccc(OC)c(OC)c1 | -28.4% | · | ? | 16.4µM* | · | ·
CCOc1cc(C2NC(=O)NC(C)=C2C(=O)OCC(F)(F)F)ccc1O (stereo not given) | -25.9% | · | · | · | · | ·
CC(C)c1ccc2c(c1)[C@H]1OCC[C@H]1[C@@H](c1cccs1)N2 | 3.9% | ? | 16.4µM* | 10.3µM* | ? | ?
CCc1cccc(NC(=O)C2CCCN2S(=O)(=O)c2ccc3c(c2)n(C)c(=O)c(=O)n3C)c1 (stereo not given) | 3.1% | 0.0% | 4.2% | -0.9% | 3.9% | -5.4%
Cc1cc(C)cc(NC(=O)CSc2nnc(Cc3cccn3C)n2-c2ccc(F)cc2)c1 | 465.4% | -15.5% | -22.7% | -22.1% | 11.2µM* | ?
CC(C)N1C(=O)CO[C@H](c2ccc(NC(=O)c3ccc(C#N)cc3)cc2)[C@H]1CO | 8.8%[176 µM] | · | · | · | · | ·
CCOc1ccccc1CN(CCc1ccc2c(c1)OCO2)Cc1cc(OC)c(OC)cc1OC | ? | · | 6.51µM* | 4.11µM* | · | ·
O=C(c1ccc(-n2cncn2)c([N+](=O)[O-])c1)N1CCN(S(=O)(=O)c2ccccc2Br)CC1 | -25.6% | -2.7% | ? | ? | · | ·
COc1ccccc1C1CN(Cc2ccc(Sc3nncn3C)o2)Cc2ccccc2O1 (stereo not given) | 16.7% | · | -10.5%[9.04 µM] | 16.4µM* | · | ·
Cc1ccc(NC(=O)CN2C(=O)NC(Cc3c[nH]c4ccccc34)C2=O)cc1S(=O)(=O)N1CCCCC1 (stereo not given) | -11.6% | ? | 20.6µM* | 20.6µM* | 2.1% | 9.2%
O=C(Nc1cccc(OCC2CCCO2)c1)C1CCN(C(=O)Nc2ccccc2)CC1 (stereo not given) | -6.9% | · | · | · | · | ·
COc1ccc(C(=O)NCc2n[nH]c(=O)c3ccccc23)cc1OC | 22.8% | · | · | · | · | ·
COc1ccccc1CN1CCNc2cnc(-c3ccccc3)cc2C1 | 26.8%[176 µM] | · | · | · | · | ·
Cn1cc(S(=O)(=O)N2CCc3ccccc32)cc1C(=O)Nc1ccc(Cl)cc1 | 37.9% | -1.8% | 25.9µM* | 25.9µM* | -1.4% | -35.2%
CCCCCCCCCCCCCCCC[n+]1ccc(C)c2ccccc21 | · | · | 0.708µM* | 0.794µM* | · | ·
N#Cc1ccc(OCc2nc3c(n2Cc2ccccc2)C(=O)N(CC2CC2)CCN3)cc1 | -5.9%[176 µM] | · | · | · | · | ·
Cc1ccc(C)c(C(C)NC(=O)C2CCCCC2)c1 (stereo not given) | 48.4% | · | · | · | · | ·

Screening results (PubChem)
